Compounds with a hit are over-represented: about 7.3% of the library has one in this group of screens.
Vaccinia Venus: inhibitors of vaccinia virus (Venus reporter). Vaccinia virus Venus reporter expression, fluorescence. Potency, µM (titrated, usually from 36.5 µM), hits mostly inhibitors. 330,000 tested, 0.46% active; calls by dose curve; tested in A549 cells; also: nearly all actives have a fitted effect of over 30% in size
FMDV antiviral: antivirals against foot and mouth disease virus. FMDV antiviral cell-based qHTS. Potency, µM (series often up to 57.9 µM), usual class: inhibitors. 410,000 tested, 1.2% active. AID 1159524; calls by dose curve; tested in HEK293T cells; also: read-out not given here; nearly all actives have a fitted effect of over 45% in size
HCV inhibitor: HCV inhibition; Huh7.5.1 HCVcc-Cre infection, luciferase reporter, 44 h; Potency, µM (doses to about 41.8 µM), usual class: inhibitors; 340,000 tested, 3.4% active; active = well fitted inhibition curve with a large enough effect; inconclusive = small, poorly fitted or top-dose-only effect, or another doubt; inactive = no such curve, though single readings can be large or run the other way
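Compounds are dispensed onto cells plated 4 h earlier at 1,000 per well, with HCVcc-Cre virus (about 0.5 moi) added next. Following 44 h of culture, luminescent signal is measured for 15 sec after 15 min with substrate at room temperature.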
HCMV antiviral: inhibitors of human cytomegalovirus. AID 1259415. activity change, negative = inhibition, % at 57.5 µM. 410,000 tested, 4.5% active. HFF cells, HCMV-luciferase reporter, 72 h; active compounds read low; in the data active = activity change below about -60%; inconclusive = no clear call, values can overlap the other calls; inactive = above about -39%
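Inhibition of viral replication was scored as loss of reporter luminescence in HFFs infected with HCMV-luciferase (MOI 1 PFU/cell) for 72 h; compounds tested at 2 doses, normalized to buffer and Salinomycin controls.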
VACV mCherry inh: inhibitors of vaccinia virus infection (mCherry reporter signal); Vaccinia virus mCherry reporter infection, fluorescence; Potency, µM (highest dose often 36.5 µM), actives largely listed as inhibitors; 310,000 tested, 0.63% active; calls by dose curve; tested in A549 cells; also: nearly all actives have a fitted effect of over 35% in size
A number is an active result; . = inactive; ? = inconclusive; / = no result shown; ! = not confirmed by another sample; [ ] = another dose, or the depositor's remark.

SMILES	Vaccinia Venus	FMDV antiviral	HCV inhibitor	HCMV antiviral	VACV mCherry inh
COc1ccc(N(Cc2cccs2)C(=O)COc2ccc(C(C)C)cc2)cc1	.	?	/	.	.
O=C(Cc1ccsc1)NNC(=O)c1ccccc1Cl	.	.	.	.	.
COc1ccc(CC(=O)Nc2ccc(S(=O)(=O)N(C)C3CCN(C)CC3)cc2)cc1	/	.	.	.	/
COC(=O)c1c(C)oc2ccc(NS(=O)(=O)c3cc(OC)ccc3OC)cc12	?	?	.	-61.6	?
COC(=O)CS(=O)(=O)c1nc2ccccc2nc1N1CCCCC1	.	.	/	-66.2	.
CCN(CC)CCOc1nnc(-c2ccc(C)cc2)c2ccccc12	?	?	?	.	?
COC(=O)c1cccc(C23CC4(C2)[C@H](CN(Cc2ccc(C(F)(F)F)cc2)[C@@H]4c2ccccc2)C3c2ccc(Cl)nc2)c1 (some centres not stated)	.	.	.	.	.
C=C1C=C(C)n2ncc(C(=O)Nc3cccc4cnccc34)c2N1	.	/	/	/	.
CCn1cc([N+](=O)[O-])c(C(=O)N2CCOCC2)n1	.	.	.	.	.
Cn1c(NC(=O)c2cccc(Cn3cc(Cl)cn3)c2)nc2ccccc21	.	.	.	.	?
COc1cccc(CNC(=O)c2c(OC)cc(=O)n3c2CCN(C(=O)C2=C(C)OCCO2)CC3)c1	.	.	/	/	.
COc1ccc(Cl)cc1NC(=O)CSc1nnc(C)n2c1cc1occc12	.	.	/	.	.
COc1ccc(-c2oc3cc(OC)c(O)c(OC)c3c(=O)c2OC)cc1O	?	.	8.9µM	.	?
COc1cccc(C2c3c(-c4ccccc4O)n[nH]c3C(=O)N2CCc2ccc(OC)c(OC)c2)c1 (configuration not stated)	.	.	/	.	.
O=C(Nc1cccc(-c2cnc3ccccc3n2)c1)C1CC(=O)N(c2ccccc2)C1 (configuration not stated)	.	?	13µM	.	.
Cc1onc(-c2c(F)cccc2Cl)c1C(=O)N1CCN(c2ncc(Br)cn2)CC1	.	28µM	?	.	.
COc1ccc(OC)c(C(=O)CCCC(=O)c2cc(OC)ccc2OC)c1	/	.	?	-61.5	/
COc1ccc(C(=O)/C=C/C(=O)N(CC(=O)NC2CCCCC2)Cc2ccccc2)c(O)c1	.	8.9µM	?	-99	.
CCOC(=O)NCc1ccccc1	.	.	2.8µM	/	.
O=C(C1CCC(Cn2c(=S)[nH]c3ccccc3c2=O)CC1)N1CCN(c2ccccc2)CC1 (configuration not stated)	.	.	10µM	?	?
COc1ccc(N(C(=O)C(C)C)S(=O)(=O)c2ccc(Cl)cc2)cc1	/	.	.	.	/
Nc1[nH]c(C(=O)c2ccccc2)c(-c2ccccc2Cl)c1C(=O)c1ccccc1	.	.	/	.	?
CC1CCc2sc(C(=O)NC3CCN(Cc4ccccc4)CC3)cc2C1 (configuration not stated)	/	?	11.2µM	?	/
COc1ccc(C(=O)NC(=S)Nc2ccc(CN3CCOCC3)cc2)cc1Br	/	?	.	-64.3	/
CC(C)Cc1nc(SCC(=O)N2CCCCC2)c2c(=O)n(C)c(=O)n(C)c2n1	/	.	25µM	?	/
SMILES	Vaccinia Venus	FMDV antiviral	HCV inhibitor	HCMV antiviral	VACV mCherry inh
COc1cccc(Nc2nccc3[nH]c(-c4cccc(C(F)(F)F)c4)nc23)c1	/	/	/	.	/
CCOc1ccc(NC(=O)Cn2nnc(C(=O)Nc3ccc(OCC)cc3)c2N)cc1	.	.	/	.	.
Cc1ccc(C)c(NC(=O)C(Sc2nc3ccc(C)cc3[nH]2)c2ccccc2)c1 (configuration not stated)	?	?	?	-74	.
Cc1c(NC(=S)N/N=C\c2ccccc2O)c(=O)n(-c2ccccc2)n1C	?	.	?	.	13µM
Cc1ccc2[nH]c3c(NCc4ccccc4)ncnc3c2c1	/	?	7.9µM	?	/
COc1ccc(CN2[C@@H](CC(C)=O)c3ccc(/C=C/C(C)=O)cc3S2(=O)=O)cc1	.	31.6µM	?	.	.
CC1(C)CC(=O)c2cc(OCC(=O)NCCCN3CCN(c4ccc(F)cc4)CC3)ccc2O1	/	?	10µM	?	/
CCc1ccc(/C=C2\SC(=S)N(CCCC(=O)Nc3ccccn3)C2=O)cc1	.	20µM	.	-103.0	/
CC1=NN(c2ccc([N+](=O)[O-])cc2)C(=O)/C1=C\N(C)C	.	.	.	.	.
Cc1sc(NC(=O)c2ccco2)c(C(c2cccnc2)N2CCN(c3ccc(F)cc3)CC2)c1C (configuration not stated)	.	?	11.2µM	-100.0	.
COc1cc(CNc2nc(C)c(-c3ccn(C4Cc5ccccc5C4)n3)s2)cc2c1OCO2	.	.	/	/	.
CCCOc1ncnc2c1[nH]c1ccc(C)cc12	/	.	13µM	/	/
Cc1csc(Sc2ccc(S(=O)(=O)N3CCCC3)cn2)n1	?	.	.	.	8.9µM
CC(C)C(=O)Nc1ccc(COc2ccccc2CN(Cc2ccccc2)C(=O)OC(C)(C)C)cc1	.	.	.[8.37 µM]	-74	?
CCOc1ccccc1NC(=O)c1ccc2c(c1)CCCN2S(C)(=O)=O	.	.	/	.	.
COc1ccc(Cl)cc1NC(=O)CN1CCc2ccccc2C1	/	.	?	-75.1	/
COc1ccc(Cl)cc1NC(=O)CN1c2ccccc2CC1C (configuration not stated)	.	.	8.91µM	?	.
O=C(c1ccc(-n2cccc2)cc1)N1CCOCC1	.	.	.	.	.
CC(CC(=O)N1CCN(c2cccc(Cl)c2)CC1)S(=O)(=O)c1ccc2c(c1)NC(=O)CO2 (configuration not stated)	/	2.8µM	6.3µM	-95	/
O=C(O)COc1cnc2ccccc2n1	.	.	.	.	.
COC(=O)C1=C(C)N(CC(C)C)C(=O)/C1=C\c1cccs1	.	.	16µM	.	.[1.46 µM]
Cc1ccc(C(=O)c2oc3ccccc3c2NC(=O)c2cc(=O)c3cc(C)ccc3o2)cc1	.	.	/	.	.
COC(=O)/C=C/c1sc2nc(C)cc(C)c2c1N=CN(C)C	.	.	.	-68	.
CNC(=O)c1sc(N2N=C3/C(=C\c4ccccc4)CCCC3C2c2ccccc2)nc1C (configuration not stated)	.	32µM	?	.	.
Oc1c(CN2CCOCC2)cc(CN2CCOCC2)c(O)c1O	.	.	.	.	.
COCCCNC(=O)CC(c1cc(OC)c(OC)c(OC)c1)N1Cc2ccccc2C1=O (configuration not stated)	.	.	/	.	.
COc1ccc(Cl)cc1NC(=O)CN(C)CC(=O)Nc1c(C)n(C)n(-c2ccccc2)c1=O	/	.	3.55µM	.	/
COc1ccc(CNC(=O)c2cc3cc(OC)ccc3oc2=O)cc1	.	.	?	-104!	.
